According to ChEMBL document CHEMBL3988442, “University of Dundee, Small-Polar-MMV Screening Library” (2021):
For some assays here: Results with a measured potency or affinity are listed apart.

Experiments:
Set-up in all cases: scale not given: direction of the effect not stated beside the values
[1] = molecular target: Protein translocase subunit SecA (Escherichia coli (strain K12)) (UniProt P10408); test: Assay to Identify E. coli SecA ATPase Inhibitors; type: functional; settings: 30 µM
[2] = molecular target: T1, Ubiquitin-activating enzyme e1, putative (Leishmania donovani (strain BPK282A1)) (UniProt E9BSI1); test: Leishmania donovani Ubiquitin Activating Enzyme (LdE1); type: functional; settings: 30 µM
T1 sequence (whole entry): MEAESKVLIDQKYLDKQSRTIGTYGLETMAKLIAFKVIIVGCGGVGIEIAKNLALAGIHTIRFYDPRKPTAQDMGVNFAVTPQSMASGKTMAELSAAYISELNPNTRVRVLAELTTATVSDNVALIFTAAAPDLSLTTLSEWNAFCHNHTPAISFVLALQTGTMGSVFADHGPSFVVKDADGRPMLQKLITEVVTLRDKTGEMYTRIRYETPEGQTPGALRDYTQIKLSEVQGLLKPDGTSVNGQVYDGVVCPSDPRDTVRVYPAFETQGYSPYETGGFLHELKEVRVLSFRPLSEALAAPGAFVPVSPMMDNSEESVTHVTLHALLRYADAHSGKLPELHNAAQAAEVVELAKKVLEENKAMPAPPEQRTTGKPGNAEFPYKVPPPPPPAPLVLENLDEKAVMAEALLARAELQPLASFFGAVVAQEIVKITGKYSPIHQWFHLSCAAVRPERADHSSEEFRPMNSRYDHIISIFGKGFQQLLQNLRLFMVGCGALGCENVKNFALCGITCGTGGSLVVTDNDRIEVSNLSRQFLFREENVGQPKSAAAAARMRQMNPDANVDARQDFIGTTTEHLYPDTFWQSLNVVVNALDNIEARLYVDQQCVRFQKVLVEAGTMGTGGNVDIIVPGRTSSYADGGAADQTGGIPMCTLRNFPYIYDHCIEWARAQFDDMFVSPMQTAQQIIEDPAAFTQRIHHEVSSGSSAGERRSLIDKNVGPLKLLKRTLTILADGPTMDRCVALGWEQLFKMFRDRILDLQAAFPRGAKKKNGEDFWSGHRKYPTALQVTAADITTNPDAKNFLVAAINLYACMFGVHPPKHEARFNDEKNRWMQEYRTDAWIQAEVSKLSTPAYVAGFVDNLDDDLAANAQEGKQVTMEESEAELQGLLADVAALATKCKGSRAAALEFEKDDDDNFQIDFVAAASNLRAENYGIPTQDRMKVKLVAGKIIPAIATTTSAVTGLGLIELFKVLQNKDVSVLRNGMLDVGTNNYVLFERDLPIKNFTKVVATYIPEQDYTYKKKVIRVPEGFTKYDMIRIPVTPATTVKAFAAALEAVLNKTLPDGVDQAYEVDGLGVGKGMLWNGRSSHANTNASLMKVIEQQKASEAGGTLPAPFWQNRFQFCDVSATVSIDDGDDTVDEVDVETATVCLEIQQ

[3] = molecular target: AMP-activated protein kinase, AMPK (Homo sapiens) (UniProt P54646+O43741+P54619+Q9UGJ0+Q9Y478+Q13131+Q9UGI9); test: AMP-dependent Kinase enzyme assay. An in vitro enzyme assay that detects ADP turnover that is directly proportional to AMPK activity. This uses naive AMPK that is activated during the assay with MK-8722; type: functional; settings: 30 µM
[4] = molecular target: Sialic acid-binding Ig-like lectin 9 (Homo sapiens) (UniProt Q9Y336); test: Hs-Siglec9 ALPHAscreen SOP 20170721; settings: 10 µM
Trypanosoma cruzi = test: Trypanosoma cruzi phosphomannomutase and mannose-1-phosphate guanylyltransferase assay; type: functional; settings: 10 µM
[5] = molecular target: T2, Arginase-2, mitochondrial (Homo sapiens) (UniProt P78540); test: in vitro enzyme assay to detect the production of urea directly proportional to the activity of Arginase II; type: functional; settings: 33.3 µM; further: in the data most compounds retested in dose-response had high values
T2 sequence (whole entry): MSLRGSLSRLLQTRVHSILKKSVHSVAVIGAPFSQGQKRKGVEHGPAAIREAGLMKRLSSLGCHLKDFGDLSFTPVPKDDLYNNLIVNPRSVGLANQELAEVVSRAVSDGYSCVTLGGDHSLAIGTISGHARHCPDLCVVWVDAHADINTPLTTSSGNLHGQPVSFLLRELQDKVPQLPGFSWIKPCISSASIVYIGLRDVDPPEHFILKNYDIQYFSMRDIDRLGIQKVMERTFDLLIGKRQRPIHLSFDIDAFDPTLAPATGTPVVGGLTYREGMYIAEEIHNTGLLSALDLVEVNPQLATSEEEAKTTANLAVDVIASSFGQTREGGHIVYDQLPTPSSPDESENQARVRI

[6] = molecular target: T3, Proteasome subunit beta (Trypanosoma cruzi) (UniProt O96673); test: Trypanosoma cruzi proteasome chymotrypsin-like activity (TcProtChymo) assay.; further: in the data most compounds retested in dose-response had high values; type: functional; settings: 9.37 µM
T3 sequence (whole entry): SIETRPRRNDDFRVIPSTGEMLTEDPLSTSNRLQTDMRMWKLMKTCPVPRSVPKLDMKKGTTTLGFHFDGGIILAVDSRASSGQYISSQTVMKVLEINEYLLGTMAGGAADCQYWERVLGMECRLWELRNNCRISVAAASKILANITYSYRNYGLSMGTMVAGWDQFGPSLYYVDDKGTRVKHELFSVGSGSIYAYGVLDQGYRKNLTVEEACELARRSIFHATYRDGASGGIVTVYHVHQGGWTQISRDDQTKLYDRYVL

Homo sapiens = species: Homo sapiens; test: To identify inhibition of the IFN signalling (Jak-Stat) pathway via expression of an eGFP reporter gene under the control of an IFN-stimulated response element (ISRE) containing MxA promoter.; type: functional; settings: 30 µM
[7] = molecular target: T4, Tyrosyl-tRNA synthetase, putative (Trypanosoma cruzi (strain CL Brener)) (UniProt Q4DSP6); test: Trypanosoma cruzi tyrosyl tRNA synthetase (TcYRS) _High Tyrosine SOP; type: functional; settings: 30 µM; further: in the data most compounds retested in dose-response had high values
T4 sequence (whole entry): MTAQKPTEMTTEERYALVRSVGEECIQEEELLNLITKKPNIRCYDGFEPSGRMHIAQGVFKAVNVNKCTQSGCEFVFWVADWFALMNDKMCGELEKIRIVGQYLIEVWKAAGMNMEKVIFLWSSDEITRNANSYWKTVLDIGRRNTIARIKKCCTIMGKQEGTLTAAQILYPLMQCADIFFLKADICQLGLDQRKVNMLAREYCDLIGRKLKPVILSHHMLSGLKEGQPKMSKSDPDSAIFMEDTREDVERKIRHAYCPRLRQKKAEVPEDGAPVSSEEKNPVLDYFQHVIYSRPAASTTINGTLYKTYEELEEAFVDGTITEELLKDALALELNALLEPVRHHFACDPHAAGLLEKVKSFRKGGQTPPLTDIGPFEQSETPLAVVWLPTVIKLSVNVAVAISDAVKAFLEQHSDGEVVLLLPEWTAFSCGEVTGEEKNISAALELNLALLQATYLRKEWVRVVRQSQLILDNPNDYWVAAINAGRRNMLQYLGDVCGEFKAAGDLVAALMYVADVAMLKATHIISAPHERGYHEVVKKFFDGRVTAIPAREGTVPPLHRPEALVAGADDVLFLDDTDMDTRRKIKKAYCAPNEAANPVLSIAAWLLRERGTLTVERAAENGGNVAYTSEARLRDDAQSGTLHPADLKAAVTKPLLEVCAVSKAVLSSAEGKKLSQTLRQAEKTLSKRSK

[8] = molecular target: T4, Tyrosyl-tRNA synthetase, putative (Trypanosoma cruzi (strain CL Brener)); test: Trypanosoma cruzi tyrosyl tRNA synthetase (TcYRS) SOP; type: functional; settings: 30 µM
[9] = molecular target: Chromo domain-containing protein 1 (Saccharomyces cerevisiae (strain ATCC 204508 / S288c) (Baker's yeast)) (UniProt P32657); test: ScCHD-1 Enzyme Inhibition Assay; type: functional; settings: 30 µM; further: in the data most compounds retested in dose-response had high values
Sequence of Chromo domain-containing protein 1 (Saccharomyces cerevisiae (strain ATCC 204508 / S288c) (Baker's yeast)) (P32657 whole entry, the tested form may be a part): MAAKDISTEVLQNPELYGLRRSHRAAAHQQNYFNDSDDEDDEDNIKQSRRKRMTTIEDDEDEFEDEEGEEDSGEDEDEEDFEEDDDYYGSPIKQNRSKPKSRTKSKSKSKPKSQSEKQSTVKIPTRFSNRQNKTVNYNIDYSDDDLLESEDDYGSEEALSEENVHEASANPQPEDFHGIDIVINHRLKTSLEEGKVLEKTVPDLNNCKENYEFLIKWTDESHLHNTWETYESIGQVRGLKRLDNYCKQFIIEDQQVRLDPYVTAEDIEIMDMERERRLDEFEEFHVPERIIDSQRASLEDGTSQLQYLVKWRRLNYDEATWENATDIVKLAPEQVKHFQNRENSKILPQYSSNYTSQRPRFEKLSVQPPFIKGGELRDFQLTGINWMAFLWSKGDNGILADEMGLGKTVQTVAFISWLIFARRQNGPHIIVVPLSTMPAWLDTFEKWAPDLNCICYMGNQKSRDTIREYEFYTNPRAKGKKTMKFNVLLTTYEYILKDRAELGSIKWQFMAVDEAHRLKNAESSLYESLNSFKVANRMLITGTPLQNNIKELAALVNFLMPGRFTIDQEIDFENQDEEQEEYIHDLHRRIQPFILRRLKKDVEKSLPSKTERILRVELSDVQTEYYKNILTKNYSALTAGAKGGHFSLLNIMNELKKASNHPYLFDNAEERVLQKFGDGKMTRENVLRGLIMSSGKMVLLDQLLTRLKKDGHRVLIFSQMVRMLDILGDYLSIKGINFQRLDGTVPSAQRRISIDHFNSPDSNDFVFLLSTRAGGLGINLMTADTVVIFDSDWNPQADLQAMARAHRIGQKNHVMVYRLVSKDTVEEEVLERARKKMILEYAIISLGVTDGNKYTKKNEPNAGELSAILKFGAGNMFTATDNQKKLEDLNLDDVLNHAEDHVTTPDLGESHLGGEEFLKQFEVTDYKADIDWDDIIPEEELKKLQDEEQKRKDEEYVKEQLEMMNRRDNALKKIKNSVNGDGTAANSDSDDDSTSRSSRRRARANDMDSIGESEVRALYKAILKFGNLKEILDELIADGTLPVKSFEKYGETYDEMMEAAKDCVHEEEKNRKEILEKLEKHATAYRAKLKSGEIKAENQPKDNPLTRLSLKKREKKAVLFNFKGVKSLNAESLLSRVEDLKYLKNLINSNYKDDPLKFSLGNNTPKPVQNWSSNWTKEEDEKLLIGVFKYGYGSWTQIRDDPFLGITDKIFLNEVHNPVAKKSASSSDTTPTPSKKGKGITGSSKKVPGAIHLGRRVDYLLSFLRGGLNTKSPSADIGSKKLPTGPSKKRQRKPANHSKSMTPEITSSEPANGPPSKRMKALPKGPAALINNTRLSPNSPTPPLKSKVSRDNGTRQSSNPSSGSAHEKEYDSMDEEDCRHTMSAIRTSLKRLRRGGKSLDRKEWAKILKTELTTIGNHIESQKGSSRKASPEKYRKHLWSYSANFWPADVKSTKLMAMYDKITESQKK

Sequence of Protein translocase subunit SecA (Escherichia coli (strain K12)) (P10408 whole entry): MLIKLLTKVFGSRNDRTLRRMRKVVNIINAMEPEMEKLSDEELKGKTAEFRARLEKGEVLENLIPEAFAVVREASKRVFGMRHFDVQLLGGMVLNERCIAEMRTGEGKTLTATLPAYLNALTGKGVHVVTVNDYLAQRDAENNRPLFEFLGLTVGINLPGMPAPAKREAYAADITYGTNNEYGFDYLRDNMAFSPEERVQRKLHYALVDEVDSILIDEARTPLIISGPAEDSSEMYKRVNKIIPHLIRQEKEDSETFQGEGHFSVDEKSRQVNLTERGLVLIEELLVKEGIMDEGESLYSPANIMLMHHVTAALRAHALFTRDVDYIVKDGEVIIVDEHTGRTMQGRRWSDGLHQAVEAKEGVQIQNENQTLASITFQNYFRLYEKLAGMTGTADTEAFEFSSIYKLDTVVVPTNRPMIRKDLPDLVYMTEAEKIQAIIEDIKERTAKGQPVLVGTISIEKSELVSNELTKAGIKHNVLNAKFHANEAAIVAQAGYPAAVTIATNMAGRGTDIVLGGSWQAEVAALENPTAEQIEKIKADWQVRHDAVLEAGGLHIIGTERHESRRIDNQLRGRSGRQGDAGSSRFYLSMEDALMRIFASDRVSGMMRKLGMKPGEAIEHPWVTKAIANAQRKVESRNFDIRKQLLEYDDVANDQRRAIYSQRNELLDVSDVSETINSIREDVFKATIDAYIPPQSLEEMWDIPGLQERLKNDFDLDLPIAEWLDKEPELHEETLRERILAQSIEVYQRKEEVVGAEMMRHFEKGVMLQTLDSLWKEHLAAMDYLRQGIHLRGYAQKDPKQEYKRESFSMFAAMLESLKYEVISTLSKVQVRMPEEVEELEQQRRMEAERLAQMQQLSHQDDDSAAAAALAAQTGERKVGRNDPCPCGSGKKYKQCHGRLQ
Sequence of Sialic acid-binding Ig-like lectin 9 (Homo sapiens) (Q9Y336 whole entry): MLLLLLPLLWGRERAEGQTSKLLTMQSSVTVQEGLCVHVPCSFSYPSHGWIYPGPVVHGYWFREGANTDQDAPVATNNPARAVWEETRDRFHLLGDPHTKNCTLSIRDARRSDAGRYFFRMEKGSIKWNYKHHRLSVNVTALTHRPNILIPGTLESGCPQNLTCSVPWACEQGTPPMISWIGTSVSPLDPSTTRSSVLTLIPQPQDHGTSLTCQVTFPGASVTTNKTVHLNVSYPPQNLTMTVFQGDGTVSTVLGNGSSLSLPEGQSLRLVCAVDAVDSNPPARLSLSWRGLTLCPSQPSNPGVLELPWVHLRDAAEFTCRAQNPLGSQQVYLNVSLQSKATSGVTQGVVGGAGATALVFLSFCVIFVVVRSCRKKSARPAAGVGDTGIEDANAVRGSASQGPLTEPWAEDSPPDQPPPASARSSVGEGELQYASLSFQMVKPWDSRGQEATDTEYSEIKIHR

SMILES | Percent Effect [1] [%] | Percent Effect [2] [%] | Percent Effect [3] [%] | Percent Effect [4] [%] | Percent Effect (Trypanosoma cruzi) [%] | Percent Effect [5] [%] | Percent Effect [6] [%] | Percent Effect (Homo sapiens) [%] | Percent Effect [7] [%] | Percent Effect [8] [%] | Percent Effect [9] [%]
O=C(Cn1cccn1)NCC1(c2ccccc2)CC1 | -4.9 | 2.6 | 0.192 | -7.24 | -2.25 | 2.74 | -1.86 | 23.2 | -0.952 | -2.35 | -6.03
Cc1nccc(CN2CCC(c3nnsc3S(C)(=O)=O)CC2)n1 | -3.04 | 6.76 | 5.68 | 4.24 | -3.75 | -1.16 | 8.89 | 16.8 | 3.23 | 11.7 | -12
CN1C(=O)CC(c2cnn(C)c2)C12CCN(C(=O)C1CC=CC1)CC2 (configuration not stated) | -3.3 | -2.7 | 6.7 | 5.51 | -2.25 | -2.23 | 7.2 | -12.6 | -1.08 | -2.56 | 9.24
Cc1cnn(C2CCCN(C(=O)CCCNc3ncccn3)C2)c1 (configuration not stated) | 0.326 | 21.6 | -4.82 | -6.78 | -4.62 | 0 | 10.3 | 6.71 | -13.3 | 16.1 | -4.22
CC(C)(O)CN1CCN(C(=O)c2sccc2C2CC2)CC1 | -3.28 | 6.33 | 9.46 | 2.31 | -2.56 | 4.09 | 4.97 | 1.7 | 3.12 | 2.53 | -6.63
COc1cccn(CC(=O)N(C)CCOc2cc(C)cc(C)c2)c1=O | -5.42 | 8.22 | -63.8 | 11.9 | 2.98 | -12.8 | 15.2 | -0.398 | -2.08 | 3.7 | -0.823
CCOc1cc(F)ccc1NS(=O)(=O)c1cc(C)c(C(=O)O)s1 | -9.09 | 8.11 | -10.6 | 28.9 | 4.59 | 0.248 | 8.15 | -8.12 | -5.38 | -1.24 | -11.4
CC(C)S(=O)(=O)N1CCC(c2cc3n(n2)[C@@H](C(F)(F)F)C[C@@H](C)N3)C1 (some centres not stated) | -0.301 | 5.33 | -46.3 | 0.653 | 4.13 | -1.63 | 5.02 | 9.18 | 4.25 | 6.41 | -0.108
Cc1nn(C)c(C)c1C1CCCN1Cc1noc(C2CC2)n1 (configuration not stated) | 2 | 15.8 | -5.38 | -11.5 | -8.87 | 3.96 | 15.5 | 8.86 | 8.37 | 6.17 | -6.57
CC(=O)N1CCC(C(=O)c2cc(C)cnc2N)CC1 | -3.36 | 10.7 | 3.67 | 3.51 | 3.15 | 3.03 | 7.67 | 17.4 | 4.25 | 11.5 | -4.18
COc1cccc(COCC(=O)N2CCC(CC(N)=O)CC2)c1 | -3.54 | 7.89 | -1.04 | -0.0672 | -6.77 | 5.75 | 0.334 | 23.7 | 5.39 | 12.2 | -3.41
O=C(CCNCC(F)(F)F)N1CCC(Nc2cccnn2)CC1 | 2.07 | 28.9 | 4.48 | -13.6 | 5.13 | 4.68 | 8.88 | 12.2 | 4.43 | 23.5 | -14.7
CCS(=O)(=O)CCNC(=O)c1ccc(-c2ccc(C)cc2)cc1F | -3.31 | 5.2 | -1.14 | 2.26 | -2.26 | -2.76 | 14.6 | 18.8 | -14 | 1.24 | 2.27
CC(=O)N1CCN(C(=O)NCc2csc(Br)c2)CC1 | -7.09 | 2.7 | 4.94 | 5.56 | 0.0929 | -0.554 | -3.77 | 6.02 | 7.92 | 1.22 | -0.334
NS(=O)(=O)c1ccc(NC(=O)CSc2ccc3c(c2)CCC3)cc1 | -2.43 | -2.7 | 2.08 | -4.31 | -4.69 | -21.2 | 13.1 | 6.93 | 1.98 | -13.4 | 17.3
CC(C)(C)c1cc(CN2CC[C@@H](NC(=O)c3cccnc3)[C@H](O)C2)n[nH]1 | -3.5 | 1.39 | -10.7 | 10.3 | 4.37 | 17.7 | 6.49 | 15.6 | 3.16 | 12.8 | -6.81
Cc1ccc(C)c(NC(=O)Nc2c[nH]c(=O)[nH]c2=O)c1 | 3.77 | 13 | -1.87 | -3.33 | -4.44 | 11 | 4.7 | 7.57 | 2.12 | 3.85 | -8.57
CCc1nc(CN(C)CC2CCN(CC(C)O)CC2)no1 (configuration not stated) | -2.22 | 0 | -8.55 | 0.164 | 9.46 | -2.86 | 1.03 | -23.1 | 2.65 | 7.32 | -1.75
Cc1nc(C)n(CC2CCCCN2CC(=O)Nc2nncs2)n1 (configuration not stated) | -8.22 | 2.67 | -1.04 | 1.02 | -2.04 | 2.6 | 2.79 | -3.85 | 2.73 | 11.1 | -5.05
CC(=O)Nc1nc(C(=O)Nc2ccc(N3CCCCC3)nc2)cs1 | -1.91 | -3.8 | 22.9 | 0.734 | -3.18 | -1.5 | 10.6 | 11.2 | 9.38 | 10.1 | -11.6
O=C(NC1CC1)N1CCc2ncnc(-c3ccncc3)c2CC1 | 5.45 | 10.7 | 17.6 | 1.38 | -6.37 | -55.4 | 12 | 4.1 | 2.08 | 25 | -4.64
CN1CCN(C(=O)[C@@H]2CCO[C@@H]3CCN(c4ncccn4)C[C@@H]32)CC1 | -0.254 | 13.3 | 0.0211 | 0.601 | 2.7 | -48.9 | 8.21 | -18.8 | 7.29 | 17.5 | -7.16
